# Rows were chosen to be rich in hits. Some 1.2% of all compounds tested hit in one or more screens of this group.
# GALR2 agonist – GALR2 receptor agonists, primary screen, cell-based. Galanin receptor type 2 (Homo sapiens), O43603. activation, % (concentration not given with the values). AID 803, 2007. 140,000 tested, 0.48% active. GALR2-expressing cells, agonist activation read-out; in the data active = activation above about 5%, passing the limit was not always enough;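 also: 0% = vehicle buffer wells and 100% = reference agonist at full effect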
# Target sequence (O43603 whole entry, looked up): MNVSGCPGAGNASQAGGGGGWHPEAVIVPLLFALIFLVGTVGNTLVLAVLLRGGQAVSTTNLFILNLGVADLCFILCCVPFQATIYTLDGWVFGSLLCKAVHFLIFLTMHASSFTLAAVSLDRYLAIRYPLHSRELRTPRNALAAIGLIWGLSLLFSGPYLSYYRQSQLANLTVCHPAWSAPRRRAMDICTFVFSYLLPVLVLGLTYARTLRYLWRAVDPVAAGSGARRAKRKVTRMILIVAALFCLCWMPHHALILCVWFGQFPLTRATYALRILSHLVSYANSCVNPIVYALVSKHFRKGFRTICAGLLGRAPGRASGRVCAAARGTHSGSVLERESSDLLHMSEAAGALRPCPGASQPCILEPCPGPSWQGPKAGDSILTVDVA
# S1P2 blocker – human S1P2 receptor antagonists, primary screen, cell-based; cell-based S1P2 antagonist assay, inhibition at 5 uM; Sphingosine 1-phosphate receptor 2 (Homo sapiens), O95136; AID 736, 2007; 97,000 tested, 0.21% active; inhibition, % at 5 µM; in the data active = inhibition above about 45%;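 also: CRE beta-lactamase reporter cells expressing human S1P2 stimulated with S1P; 0% = agonist at EC80 alone and 100% = agonist plus reference antagonist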
# S1P2 agonist – S1P2 receptor agonists, primary screen, cell-based; S1P2-expressing cell line, agonist reporter read-out; activation, % at 4.5 µM; 97,000 tested, 0.46% active; AID 729, 2007; in the data active = activation above about 16%;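 also: 0% = vehicle low control and 100% = maximal reference agonist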
# GALR2 blocker – GALR2 antagonists in receptor-expressing cells, primary screen; Galanin receptor type 2 (Homo sapiens), O43603; antagonist mode; inhibition, % at 4 µM; 140,000 tested, 0.39% active; AID 828, 2007; in the data active = inhibition above about 27%;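 also: cells stimulated with galanin 1-16 at roughly its EC80; 0% = agonist challenge control and 100% = basal control without agonist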
# Numbers without * were called inactive; x = not tested or not shown.
SMILES,GALR2 agonist,S1P2 blocker,S1P2 agonist,GALR2 blocker
CCn1c(/C=C/c2c(C)[nH]c3ccccc23)nc2ccccc2c1=O,7.3*,x,x,7.1
CCOC(=O)C1=C(O)/C(=C/c2cc(OC)c(OC)c(OC)c2)SC1=Nc1ccc(OC)cc1,-1.7,-20.0,37.4*,-10.9
CCOc1ccc(N=c2oc3cc(O)ccc3cc2C(=O)NCC2CCCO2)cc1 (stereo unspecified),6.9,-14.2,0.7,-0.4
C=CCOc1c(Br)cc(CNc2ccc(NC(=O)C(C)C)c(OC)c2)cc1OC,-2.5,-3.1,-5.0,-3.9
O=c1c2c(-c3ccccc3)csc2ncn1/N=C/c1c2ccccc2cc2ccccc12,-0.5,15.1,18.4*,-11.2
COc1ccc(-c2cc(=O)oc3cc(OCC(=O)c4cccc([N+](=O)[O-])c4)ccc23)cc1,-0.5,x,x,-2.5
Cc1nn(-c2ccccc2)c(Cl)c1/C=N/Nc1nc2ccccc2[nH]1,5.5*,x,x,12.6
CCC(Sc1nc2cc(OC)c(OC)cc2c(=O)n1Cc1ccco1)C(=O)NCCOC (stereo unspecified),1.0,-47.7,17.8*,2.6
COc1ccc(N=c2oc3cc(O)ccc3cc2C(=O)NCC2CCCO2)c(OC)c1 (stereo unspecified),68.1*,-81.3,36.9*,-53.1
Cc1cc(-c2cc(-c3ccc(Cl)cc3)nc(N)c2C#N)co1,9.9*,-23.1,19.4*,-11.3
O=C(NCCN1CCN(Cc2ccccc2)CC1)C1CC(=O)N(C2CCCC2)C1 (stereo unspecified),-1.1,0.8,-0.9,-8.1
Nc1nc(Br)c2c(F)cccc2c1-c1ccc(Cl)cc1,13.4*,-8.1,38.4*,7.1
COc1cc2c(cc1OC)C(c1ccc(-c3ccccc3Cl)o1)=NCC2,-0.9,-79.5,36.9*,-28.8
O=C(C1=C(O)C(=O)N(Cc2ccco2)C1c1cccs1)c1cccs1 (stereo unspecified),0.7,x,x,-4.6
CC(Cc1ccccc1)C(=O)NCc1ccncc1 (stereo unspecified),-0.1,x,x,-1.4
O=C(Nc1ccc2c(c1)OCO2)C1CCCN1C(=O)OCc1ccccc1 (stereo unspecified),-2.9,x,x,16.0
Cc1cc(C(=O)O)ccc1-n1c(C)ccc1C,-2.0,10.3,25.4*,-0.1
Nc1c(C(=O)NCc2ccc(F)cc2)c2nc3ccccc3nc2n1CCCN1CCOCC1,41.1*,-70.5,44.8*,-42.6
CC(C)c1nc2sc3c(NCc4ccco4)ncnc3c2c2c1COC(C)(C)C2,-1.2,-33.6,19.6*,-10.5
COC(=O)c1ccccc1OCCCOc1ccc(C=O)cc1OC,-3.5,-27.6,0.6,9.0
Clc1ncnc2c1oc1ccccc12,-2.1,7.2,-3.0,18.6
CCN(CC)S(=O)(=O)c1ccc(O)c(NS(=O)(=O)c2ccccc2F)c1,-1.3,x,x,12.8
COC(=O)c1sccc1NC(=O)CN(C)NS(=O)(=O)c1ccc(Cl)cc1,-1.6,11.0,-4.5,9.6
Cc1ccc(NC(=O)c2oc3ccc(S(=O)(=O)N4CCC5(CC4)OCCO5)cc3c2C)cc1C,-1.5,x,x,11.5
c1ccc2c(c1)[nH]c1c(N3CCSCC3)ncnc12,-1.2,48.4*,-7.0,32.0*
SMILES,GALR2 agonist,S1P2 blocker,S1P2 agonist,GALR2 blocker
CCCNC(=O)c1c(N)n(-c2ccc3c(c2)OCO3)c2nc3ccccc3nc12,0.4,13.6,-0.5,-2.2
O=C(CSc1ncc(-c2ccccc2)n1CC1CCCO1)N1CCCCC1 (stereo unspecified),-0.1,x,x,-2.4
CCCC/C(C)=N/NC(=O)C(=O)NCCc1ccccc1,-2.3,21.8,-9.9,11.2
CC1=C(C(=O)Nc2ccccc2)C(c2ccc(C)cc2)N=C(Nc2nc3ccccc3o2)N1 (stereo unspecified),6.3,2.0,2.0,1.6
Cc1cc(C)n(-c2nc(NCCCO)c3c4c(sc3n2)CCCC4)n1,35.7*,3.8,-0.4,-25.8
O=C(CSc1nnc2ccccn12)Nc1cccc(-c2nc3ccccc3s2)c1,5.7*,x,x,9.6
CCOC(=O)C1(C)NC(c2ccco2)C2C(=O)N(c3ccc(C)cc3)C(=O)C21 (stereo unspecified),-2.2,1.0,-8.8,2.0
COc1ccccc1N1CCN(C(=O)c2ccc3[nH]c4c(c3c2)CC(C)CC4)CC1 (stereo unspecified),0.5,x,x,4.7
CCn1c2ccccc2c2nc3ccccc3nc21,1.1,-36.5,18.9*,-4.2
COc1ccc(/C=N/NC(=O)c2ccc(NC(=O)c3ccccc3Br)cc2)cc1,-1.3,x,x,6.6
Cc1ccc2sc(NC(=O)c3ccc(N4C(=O)CCC4=O)cc3)nc2c1C,6.7*,x,x,-3.0
Cn1c(SC2=CS(=O)(=O)c3ccccc32)nc2ccccc21,-0.9,61.9*,-8.4,23.5
CC(=O)C1=C(O)C(=O)N(CC#N)C1c1cccs1 (stereo unspecified),-1.3,15.1,36.5*,-3.5
COc1cc2c(cc1OC)C(c1ccc(-c3ccc(Cl)c(Cl)c3)o1)=NCC2,1.6,-35.3,18.7*,-1.3
CCOc1ccc(N(CC(=O)N/N=C/c2ccc(OC(C)C)cc2)S(C)(=O)=O)cc1,-1.1,x,x,3.4
Cc1nc(CCNC(=O)Cc2ccc(Cl)cc2)cs1,-2.5,10.0,33.9*,12.8
COc1ccc(CNC(=O)c2c(N)n(CCCN3CCOCC3)c3nc4ccccc4nc23)cc1,32.5*,-73.2,39.2*,-34.6
CC(=O)c1cc(C(=O)c2ccccc2)sc1Nc1ccccc1,0.4,x,x,-10.6
Cc1cc(C)n(CC(O)Cn2c3ccccc3c3ccccc32)n1 (stereo unspecified),-0.9,-11.0,-4.0,7.8
CCCn1c(=O)n(C)c(=O)c2c(SCC(=O)NCc3ccco3)nc(C3CC3)nc21,-1.6,-20.1,-1.1,2.7
COc1cc(/C=C/C(=O)Nc2nc3ccc(S(=O)(=O)N(C)C)cc3s2)cc(OC)c1OC,2.0,x,x,11.4
CCC(C)NS(=O)(=O)c1ccc(OC)c(Cl)c1Cl (stereo unspecified),-2.0,-3.2,-1.9,1.0
N=c1c(C(=O)NCC2CCCO2)cc2c(=O)n3ccccc3nc2n1Cc1cccnc1 (stereo unspecified),5.8*,x,x,-1.3
CCn1c(=S)[nH]c2cc(S(=O)(=O)N3CCCCC3)ccc21,-2.2,10.2,-3.5,3.6
Fc1cc(Br)ccc1Nc1nc2ccccc2n2nnnc12,6.1*,x,x,6.5
SMILES,GALR2 agonist,S1P2 blocker,S1P2 agonist,GALR2 blocker
CC(C)NC(=O)c1noc2cc([N+](=O)[O-])ccc12,-2.3,5.5,-7.4,0.3
COc1cc2c(cc1OC)C(c1ccc(-c3ccc(Cl)cc3Cl)o1)=NCC2,-0.3,-28.9,34.4*,-7.3
O=C(/C=C/c1ccc(OCCCF)cc1)NCc1ccc(Cl)cc1,0.0,8.7,-1.1,-0.6
Cc1ccc(NC(=O)CCC(=O)NNC(=O)/C=C/C(=O)O)c(C)c1,-0.5,x,x,-0.7
CCCn1c(C(=O)OC)cc2c1ccn2-c1ccc(F)cc1,5.6*,7.0,-0.5,-17.0
COc1ccc2c(c1OC)C(=O)N1c3ccccc3C(=O)N(c3ccccc3)C21 (stereo unspecified),-0.7,26.1,2.7,7.0
Nc1nc2c3ccccc3nc(C3CC3)n2n1,1.1,-66.9,24.3*,-9.7
CCCNC(=O)c1c(N)n(-c2cc(OC)cc(OC)c2)c2nc3ccccc3nc12,13.9*,x,x,-8.6

# From PubChem BioAssay
